Experimental data: PubChem BioAssay AID1159580 (chemical genetic matrix, 2015)
In all, about 5,500 compounds went through this assay and about 2,000 (36%) were called active. Roughly 18% stayed inconclusive and do not appear here. Cut-off read from the data, not from the text of the source: active = normalized growth mostly below about 0.91 (no sharp cut-off); inconclusive = no clear call, values can overlap the other calls; inactive = mostly above about 0.92. Some of the results follow.

Assay: chemical genetic growth profiling, strain panel (AID 1159580);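 note: tested at 20 µM; growth read once vehicle control cultures reached saturation at 30 °C; 1 = growth at the plate median or of vehicle wells; lower values mean less growth of the strain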
Conditions: growth OD

Measured: normalized growth

CCOc1cccc(C(=O)c2ccc(O)c(O)c2O)c1
active: S. cerevisiae deletion strains, locus YKR001C, strain vps1, active compounds read low 0.811 | S. cerevisiae deletion strains, locus YLR027C, strain aat2, active compounds read low 0.905 | S. cerevisiae deletion strains, locus YLR039C, strain RIC1, active compounds read low 0.521 | S. cerevisiae deletion strains, locus YLR058C, strain SHM2, active compounds read low 0.524 | S. cerevisiae deletion strains, locus YLR221C, strain rsa3, active compounds read low 0.87 | S. cerevisiae deletion strains, locus YLR258W, strain gsy2, active compounds read low 0.899 | S. cerevisiae deletion strains, locus YLR262C, strain YPT6 (second series), active compounds read low 0.627 | S. cerevisiae deletion strains, locus YLR268W, strain sec22, active compounds read low 0.72 | S. cerevisiae deletion strains, locus YLR320W, strain mms22, active compounds read low 0.806 | S. cerevisiae deletion strains, locus YLR330W, strain CHS5, active compounds read low 0.804 | S. cerevisiae deletion strains, locus YLR342W, strain FKS1 (second series), active compounds read low 0.633 | S. cerevisiae deletion strains, locus YLR342W, strain FKS1, active compounds read low 0.903 | S. cerevisiae deletion strains, locus YLR357W, strain rsc2, active compounds read low 0.706 | S. cerevisiae deletion strains, locus YLR371W, strain rom2, active compounds read low 0.737 | S. cerevisiae deletion strains, locus YLR418C, strain cdc73, active compounds read low 0.563 | S. cerevisiae deletion strains, locus YML016C, strain PPZ1, active compounds read low 0.71 | S. cerevisiae deletion strains, locus YML120C, strain ndi1, active compounds read low 0.765 | S. cerevisiae deletion strains, locus YMR058W, strain fet3, active compounds read low 0.283 | S. cerevisiae deletion strains, locus YMR205C, strain PFK2, active compounds read low 0.74 | S. cerevisiae deletion strains, locus YMR223W, strain ubp8, active compounds read low 0.844 | S. cerevisiae deletion strains, locus YMR231W, strain pep5, active compounds read low 0.826 | S. cerevisiae deletion strains, locus YMR263W, strain SAP30, active compounds read low 0.854 | S. cerevisiae deletion strains, locus YNL067W, strain RPL9B, active compounds read low 0.841 | S. cerevisiae deletion strains, locus YNL071W, strain lat1, active compounds read low 0.889 | S. cerevisiae deletion strains, locus YNL153C, strain GIM3, active compounds read low 0.747 | S. cerevisiae deletion strains, locus YNL209W, strain ssb2, active compounds read low 0.752 | S. cerevisiae deletion strains, locus YNL233W, strain BNI4, active compounds read low 0.781 | S. cerevisiae deletion strains, locus YNL271C, strain bni1, active compounds read low 0.886 | S. cerevisiae deletion strains, locus YNR052C, strain pop2, active compounds read low 0.739 | S. cerevisiae deletion strains, locus YOL006C, strain TOP1, active compounds read low 0.398 | S. cerevisiae deletion strains, locus YOL147C, strain pex11, active compounds read low 0.823 | S. cerevisiae deletion strains, locus YOR001W, strain rrp6, active compounds read low 0.87 | S. cerevisiae deletion strains, locus YOR061W, strain CKA2, active compounds read low 0.788 | S. cerevisiae deletion strains, locus YOR069W, strain VPS5, active compounds read low 0.808 | S. cerevisiae deletion strains, locus YOR070C, strain gyp1, active compounds read low 0.925 | S. cerevisiae deletion strains, locus YOR106W, strain vam3, active compounds read low 0.639 | S. cerevisiae deletion strains, locus YOR144C, strain elg1, active compounds read low 0.816 | S. cerevisiae deletion strains, locus YOR184W, strain ser1, active compounds read low 0.812 | S. cerevisiae deletion strains, locus YOR265W, strain rbl2, active compounds read low 0.923 | S. cerevisiae deletion strains, locus YOR270C, strain vph1, active compounds read low 0.637 | S. cerevisiae deletion strains, locus YOR290C, strain snf2, active compounds read low 0.64 | S. cerevisiae deletion strains, locus YPL051W, strain arl3, active compounds read low 0.767 | S. cerevisiae deletion strains, locus YPL106C, strain sse1, active compounds read low 0.823 | S. cerevisiae deletion strains, locus YPL241C, strain CIN2, active compounds read low 0.926 | S. cerevisiae deletion strains, locus YPR167C, strain met16, active compounds read low 0.84 | S. cerevisiae deletion strains, strain wtn01, active compounds read low 0.799 | S. cerevisiae strains, strain wild type, active compounds read low 0.635
inactive: S. cerevisiae deletion strains, locus YKL009W, strain mrt4, active compounds read low 0.914 | S. cerevisiae deletion strains, locus YKL068W, active compounds read low 0.972 | S. cerevisiae deletion strains, locus YKL085W, strain MDH1 (second series), active compounds read low 0.955 | S. cerevisiae deletion strains, locus YKL085W, strain MDH1, active compounds read low 0.955 | S. cerevisiae deletion strains, locus YKL160W, strain elf1, active compounds read low 0.93 | S. cerevisiae deletion strains, locus YKR026C, strain gcn3, active compounds read low 0.956 | S. cerevisiae deletion strains, locus YKR091W, strain srl3, active compounds read low 0.966 | S. cerevisiae deletion strains, locus YLL001W, strain dnm1, active compounds read low 0.945 | S. cerevisiae deletion strains, locus YLL026W, active compounds read low 0.936 | S. cerevisiae deletion strains, locus YLL041C, strain sdh2, active compounds read low 0.939 | S. cerevisiae deletion strains, locus YLR102C, strain apc9, active compounds read low 0.996 | S. cerevisiae deletion strains, locus YLR113W, strain HOG1, active compounds read low 1.05 | S. cerevisiae deletion strains, locus YLR370C, strain arc18, active compounds read low 0.939 | S. cerevisiae deletion strains, locus YLR384C, strain iki3, active compounds read low 0.938 | S. cerevisiae deletion strains, locus YML032C, strain rad52, active compounds read low 0.942 | S. cerevisiae deletion strains, locus YML124C, strain tub3, active compounds read low 0.948 | S. cerevisiae deletion strains, locus YMR078C, strain ctf18, active compounds read low 0.966 | S. cerevisiae deletion strains, locus YMR125W, strain sto1, active compounds read low 0.976 | S. cerevisiae deletion strains, locus YMR129W, active compounds read low 0.95 | S. cerevisiae deletion strains, locus YMR307W, strain GAS1, active compounds read low 0.698 | S. cerevisiae deletion strains, locus YNL183C, strain NPR1, active compounds read low 0.98 | S. cerevisiae deletion strains, locus YNL248C, strain rpa49, active compounds read low 0.95 | S. cerevisiae deletion strains, locus YNL250W, strain rad50, active compounds read low 0.937 | S. cerevisiae deletion strains, locus YNL298W, strain CLA4, active compounds read low 0.931 | S. cerevisiae deletion strains, locus YNL307C, strain MCK1, active compounds read low 0.907 | S. cerevisiae deletion strains, locus YNL322C, strain KRE1 (second series), active compounds read low 0.965 | S. cerevisiae deletion strains, locus YNR049C, strain mso1, active compounds read low 0.961 | S. cerevisiae deletion strains, locus YOL012C, strain htz1 0.288 | S. cerevisiae deletion strains, locus YOR080W, strain dia2, active compounds read low 0.961 | S. cerevisiae deletion strains, locus YOR083W, strain WHI5, active compounds read low 0.894 | S. cerevisiae deletion strains, locus YOR136W, strain idh2, active compounds read low 0.93 | S. cerevisiae deletion strains, locus YOR231W, strain MKK1, active compounds read low 1 | S. cerevisiae deletion strains, locus YOR316C, strain cot1, active compounds read low 0.962 | S. cerevisiae deletion strains, locus YPL078C, strain atp4, active compounds read low 0.931 | S. cerevisiae deletion strains, locus YPL240C, strain hsp82, active compounds read low 0.954 | S. cerevisiae deletion strains, locus YPL256C, strain CLN2, active compounds read low 1.07 | S. cerevisiae deletion strains, locus YPR119W, strain clb2, active compounds read low 0.982 | S. cerevisiae deletion strains, locus YPR141C, strain kar3, active compounds read low 0.963 | S. cerevisiae deletion strains, locus YPR163C, strain tif3, active compounds read low 0.936
